The campaign covered roughly 370,000 compounds. About 2,100 (0.57%) were called active. This is one part of a sample in which actives are shown more often than they occur.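 How the source made its calls: active means inhibition above mean plus 3 SD of compounds lying within the high and low control bounds (cut at about 19% in these data); inactive means the rest.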
Biological target: Group 3 secretory phospholipase A2 (Homo sapiens) (UniProt Q9NZ20)
Assay: human group III sPLA2 inhibitors, primary screen, biochemical, QFRET, BODIPY PC-A2 liposome substrate (AID 743126);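 further: 0% = median of test compound wells and 100% = no enzyme DMSO wells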
Settings: QFRET BODIPY PC-A2 liposome hydrolysis, fluorescence; at 12.2 µM; active compounds read high

Sequence of Group 3 secretory phospholipase A2 (Homo sapiens) (Q9NZ20 whole entry, looked up): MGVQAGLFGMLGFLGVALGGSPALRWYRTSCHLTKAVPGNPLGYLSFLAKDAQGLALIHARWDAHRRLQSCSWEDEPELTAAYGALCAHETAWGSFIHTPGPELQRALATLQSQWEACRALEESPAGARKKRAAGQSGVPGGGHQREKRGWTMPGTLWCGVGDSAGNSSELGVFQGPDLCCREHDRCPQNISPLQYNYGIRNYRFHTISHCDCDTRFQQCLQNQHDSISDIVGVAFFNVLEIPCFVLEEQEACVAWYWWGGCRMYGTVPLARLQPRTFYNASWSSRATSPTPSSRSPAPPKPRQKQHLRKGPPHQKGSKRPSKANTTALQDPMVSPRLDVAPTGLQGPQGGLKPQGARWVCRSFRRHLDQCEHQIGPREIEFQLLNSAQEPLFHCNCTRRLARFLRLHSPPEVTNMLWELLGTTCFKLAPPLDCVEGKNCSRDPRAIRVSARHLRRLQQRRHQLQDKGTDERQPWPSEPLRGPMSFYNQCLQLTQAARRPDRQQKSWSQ

inhibition, active:
Cn1cc(Cl)c(C(=O)NNC(=S)Nc2cccc(Cl)c2)n1 42.2%
CC(=O)c1nnn(-c2ccc(Cl)cc2C#N)c1C 21.4%
CC1=CC(C)(C)NC(=S)N1c1ccccc1 20.1%
Cc1c(Cl)cccc1NC(=S)NCc1ccc2c(c1)OCO2 19.5%
CC(C)c1ccc(Nc2nnc(SCC(=O)c3nnc(-c4ccccc4)o3)s2)cc1 22.6%
N=C(N)SCc1cccc2ccccc12 35.3%
COc1ccc(NC(=O)C2C3C=CC(C3)C2C(=O)NCc2ccccn2)c(OC)c1 (centres undefined) 20.6%
Cc1nnc(Sc2nc3c(c(=O)[nH]c(=O)n3C)n2Cc2ccccc2)s1 19.7%
Cc1cccc(NC(=S)NCCN(C2CCCCC2)C2CCCC2)c1 23.8%
COc1ccccc1OCC(=O)OCn1c(SC)nnc(C)c1=O 21.3%
O=C(NC(=S)Nc1ncccn1)c1ccccc1Br 20.2%
CCOc1ccc2[nH]c(=S)sc2c1 23.5%
COc1ccc(C(=O)NNC(=S)NC(=O)c2ccccc2)cc1 31.9%
N#CC1(Nc2ccc(-c3ccc(Cl)cc3)cc2)CCCC1 23.6%
CC(C)OC(=O)c1ccc(NCc2cc(O)ccc2O)cc1Cl 32.5%
Brc1ccccc1C1Nc2cccc3cccc(c23)N1 27.1%

inhibition, inactive:
Cc1cc(C(=O)Nc2ccc(C)c(S(=O)(=O)N3CCOCC3)c2)c2ccccc2n1 -16.7%
Cc1ccc(-c2nc(C3CCCN(S(=O)(=O)c4ccc(Br)s4)C3)no2)cc1 (centres undefined) 7.46%
O=C(CNS(=O)(=O)c1ccccc1F)N1CCN(c2ccccn2)CC1 5.26%
O=S1(=O)c2ccc(Br)cc2OC[C@@H](Cc2ccccc2)N1Cc1cn(Cc2ccco2)nn1 -4.54%
COc1ccc(N2CCN(CCNS(=O)(=O)c3ccc([N+](=O)[O-])cc3)CC2)cc1 -4.09%
COC(=O)[C@]12C[C@H](CC(=O)N3CCOCC3)C(=O)N(Cc3ccc(Cl)cc3Cl)C1=C[C@H](COCc1ccccc1)O[C@@H]2C -3.17%
O=C(NNC(=O)C1CCN(c2ncccn2)CC1)c1ccccc1 -1.66%
CN(C)CC(=O)N[C@@H]1C[C@@H]2O[C@H](CO)CC[C@@H]2O[C@@H]1CCc1ccc(C#Cc2ccccc2)cc1 -19.5%
COC(=O)[C@@]12CCCCC3=C1N(CCC3)C(=O)[C@H]2CC(=O)NCc1cccc2ccccc12 -12%
C=CCn1c(SCC(N)=O)nnc1-c1ccccc1OC 6.66%
COc1ccnc(C(=O)N2CCC(Oc3cccnc3)CC2)c1 3.64%
C/C(=N\NC(=O)COc1c(C)cccc1C)c1cccs1 2.47%
Cc1c(Cl)cccc1NC(=S)NCC(O)c1ccccc1 (centres undefined) 8.54%
O=S(=O)(NC1CC2CCC1C2)c1ccc(Cl)cc1 (centres undefined) -4.6%
NS(=O)(=O)c1ccc(CNC(=S)NC(=O)c2ccco2)cc1 -1.55%
CCC(=O)Nc1ccc2c(c1)C(=O)N(C)[C@H]1CC[C@H](CC(=O)NCCOC)O[C@@H]1CO2 -9.58%
O=C(CN1CCCc2ccccc21)NCc1ccc(F)cc1 7.05%
COc1ccc(/C=C(/NC(=O)c2ccco2)C(=O)Nc2ccc(C(C)=O)cc2)cc1 10.6%
Cc1ccc2[nH]c(C(=O)O)c(NC(=O)c3ccccc3[N+](=O)[O-])c2c1 -10.3%
Cc1cc(C)nc(NC(=S)N2CCN(c3ccc(C(F)(F)F)cn3)CC2)c1 11.2%
CC(C)CC(=O)NC(=S)Nc1ccc(F)cc1F 6.75%
COc1ccc(-n2c(SCC(=O)Nc3ccc4cn[nH]c4c3)nnc2-c2cccnc2)cc1 3.42%
O=C1Nc2ccccc2OC1CC(=O)N1CCCCCCC1 (centres undefined) 1.64%
O=C(CSc1nnc(COc2ccccc2)n1-c1ccc(Cl)cc1)Nc1ccc2c(c1)OCO2 -14.5%
CC(=O)NN1C(=O)c2ccccc2NC1c1ccccc1 (centres undefined) 4.64%
CCC[C@H]1C(=O)CC[C@@]23CCCN2C(=O)CCC[C@@H]13 9.16%
CC(=O)O[C@@]1(C(C)=O)CCC2[C@H]3C=C(C)C4=CC(=O)CC[C@@]4(C)C3CC[C@]21C (some centres undefined) 14%
O=C(C1CCN(S(=O)(=O)c2ccccc2)CC1)N1CCN(C2CCCCC2)CC1 8.19%
Cc1ccccc1CN1CCCCC(NC(=O)Nc2ccccc2F)C1=O (centres undefined) 4.74%
O=S(=O)(Nc1ccccn1)c1cccc(S(=O)(=O)c2ccc(Cl)cc2)c1 -7.39%
CCOC(=O)N1CCN(C(=O)C[C@@H]2C(=O)N(CCc3ccc(Cl)cc3)C3=CCCC[C@]32C(=O)OCC)CC1 -8.77%
O=S(=O)(c1ccccc1)N1CCC(c2nc3ccccc3o2)CC1 -1.51%
Nc1ccc2nn(-c3ccc(Cl)cc3)nc2c1 0.58%
CCc1ccccc1NC(=O)CSc1nnc(-c2cccs2)o1 0.47%
CC(=O)Nc1ccc(Oc2ccc3c(c2)C(=O)NC3=O)cc1 1.41%
COC(=O)[C@@]12CCCCC=C1N(CCc1ccc(Cl)cc1)C(=O)[C@H]2CC(=O)NCc1ccc(OC)c(OC)c1 -15%
C=CCN(C)CC#Cc1ccccc1 6.96%
COc1cc(NC(=O)C2CCCN(S(=O)(=O)c3ccc(C(C)(C)C)cc3)C2)cc(OC)c1 (centres undefined) 2.94%
Cc1ccc(C(=O)N(Cc2ccccn2)CC2CCCO2)cc1 (centres undefined) 1.49%
CCOC(=O)C(=O)N(Cc1ccccc1)c1ccccc1C(=O)Nc1cc(OC)ccc1OC -2.65%
CCSc1nnc(SCC(=O)NNC(=O)c2ccccc2F)s1 4.1%
CC(C)(C)NC(=O)C(c1cccnc1)N(C(=O)c1cnco1)c1ccc(C(C)(C)C)cc1 (centres undefined) -5.08%
Cc1ccccc1NC(=O)C1CCN(C(=O)NC2CCCCC2)CC1 -4.04%
Cc1cc(C)cc(NC(=O)N2CCC(N(C)CCC(C)C)CC2)c1 10.3%
CCn1c(-c2ccncc2)n[nH]c1=S 3.35%
COc1cc(C(=O)NCC(=O)NCCSc2ccc(Br)cc2)cc(OC)c1OC -0.46%
Nn1c(SCC(=O)Nc2ccc(S(N)(=O)=O)cc2)nnc1-c1n[nH]c2c1CCC2 9.17%
O=C(Nc1ccc(CSc2ccccc2)cc1)c1ccc(CN2CCOCC2)cc1 -16.7%
Cc1c(C(C)c2ccccc2O)[nH]c2ccccc12 (centres undefined) -10.4%
C[C@@H]1CN([C@@H](C)CO)C(=O)c2cccc(NC(=O)Nc3cccc4ccccc34)c2O[C@H]1CN(C)S(=O)(=O)c1ccccc1F -21.9%
CCS(=O)(=O)N1Cc2ccccc2CC1C(=O)Nc1ccc(OC)cc1OC (centres undefined) -0.28%
CC(C)CNS(=O)(=O)CC1NCCc2ccccc21 (centres undefined) 3.21%
CCOC(=O)[C@@]12CCC3=C1N(CCC3)C(=O)[C@H](CC(=O)N1CCN(C(=O)c3ccco3)CC1)C2 8.67%
Cc1cccc(NC(=S)NCCc2ccc(F)cc2)c1C 8.1%
COCC(=O)N[C@@H]1C[C@@H]2O[C@@H](CO)CC[C@@H]2O[C@@H]1CCc1ccc(-c2ccccc2)cc1 -1.64%
C[C@H]1[C@H](NC(=O)c2cccc(N(C)C)c2)CC[C@@]23CCCN2C(=O)CCC[C@@H]13 -4.79%
COc1cccc(Nc2nnc(SCC(=O)N3CC(C)OC(C)C3)s2)c1 (centres undefined) 13.8%
CCOC(=O)c1csc(NC(=O)Nc2cccc(OC)c2)n1 -1.84%
CCOCC(=O)NCc1ccc2c(c1)cc(C)n2C 12.3%
CN(C)Cc1cn(-c2ccc(-c3noc4c3C(=O)N(CC(=O)N3CCOCC3)CC4)cc2)nn1 1.51%
COc1ccnc2c1c(=O)n(Cc1cccc(F)c1)c(=O)n2C 0.58%
CC1=CC(C)(C)NC(=S)N1NC(=O)c1ccccc1Cl 4.76%
Clc1ccc(-n2c(COc3ccccc3)nnc2SCc2nc3ccccc3[nH]2)cc1 -11.3%
COc1cccc(Cn2cc(COC(=O)Nc3ccc(F)cc3)nn2)c1 -7.76%
CC(=O)OCCN1CCCC12CCC(c1ccccc1)CC2 (centres undefined) 11.1%
CN(CC(=O)Nc1ccc(OC(F)(F)F)cc1)C(=O)C1CCC1 14.1%
C#CCNC(=O)C[C@H]1C[C@@]2(C(=O)OC)C(=C[C@H](C(C)C)O[C@@H]2C2CC2)N(Cc2ccco2)C1=O 3.7%
COc1ccc(/C=C2\CC3(OC(C)=O)CCCN2C3)cc1 (centres undefined) 2.59%
CCN(CC(=O)NCCc1ccccc1)S(=O)(=O)c1ccccc1 0.93%
O=C(OCC#CCSc1nnc(-c2ccco2)o1)c1ccc(F)cc1 1.02%
COC(=O)[C@]12C[C@H](CC(=O)N3CCN(C(=O)C4CC4)CC3)C(=O)N(CCC3=CCCCC3)C1=C[C@H](C(C)C)O[C@@H]2C1CC1 4.41%
Cc1ccc(CSc2nnc(SCC(=O)NN=Cc3cc(Br)ccc3F)s2)cc1 8.12%
O=[N+]([O-])c1cc(Cl)cc(/C=N/NC(=S)Nc2cc(S(=O)(=O)N3CCOCC3)ccc2Cl)c1O 16.3%
